The panel holds about 83,000 compounds, 20% with a hit somewhere; the sample as a whole holds those more often.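 Cell lines were cultured in 96-well plates, exposed to a single compound concentration, and assessed for percent growth 48 hours later.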 Unmarked numbers belong to inactive results. Calls of active or inactive are those of the source. The calls were made as follows: active = growth percent below 10; inactive = the rest.

We go through 14 compounds from PubChem BioAssay (NCI).

Some test systems named below: SK-MEL-2 melanoma; EKVX NSCLC; SN12C renal; UO-31 renal; TK-10 renal; ACHN renal; CAKI-1 renal; A498 renal; MOLT-4 leukemia; CCRF-CEM leukemia.
Common to all, as to test: NCI-60 one-dose screen, 48 h (100 = growth as untreated, 0 = no growth, -100 = all killed)
Holding throughout (details): 10 µM unless noted

Turning to `Cc1cc2nc3c([nH]c2cc1C)c1ccc(=O)cc1n3CCN(C)C`, the growth with SK-MEL-2 melanoma was 73.4%; in the assay with EKVX NSCLC it was 76.7%; in the assay with SN12C renal it was 37.7%; with UO-31 renal, 12.5%; with TK-10 renal, 105%; in the assay on ACHN renal it was 20.4%. Also, the growth is 19.9% in the assay on CAKI-1 renal, 111% in the assay on A498 renal and 5.98% (active) with MOLT-4 leukemia.

In the case of `CSc1ccc(NC(=O)c2ccc3nnn(/C(C#N)=C/c4ccccn4)c3c2)cc1`, the growth in the assay on SK-MEL-2 melanoma was -96.3% (active); in the assay on EKVX NSCLC, -99.6% (active); in the assay with SN12C renal, -99.9% (active); in the assay on UO-31 renal, -100% (active); in the assay with TK-10 renal it was -98.5% (active); with ACHN renal it was -100% (active). Also, the growth in the assay on CAKI-1 renal was -93.5% (active); with A498 renal, 45.1%; in the assay on MOLT-4 leukemia, 6.04% (active).

As to `Cn1cc(-c2nc(N)nnc2-c2c[nH]c3ccc(Br)cc23)c2cc(Br)cnc21`, the growth in the assay on SK-MEL-2 melanoma was 13.1%; with EKVX NSCLC it was 30.4%; in the assay on SN12C renal it was 11.3%; in the assay on UO-31 renal, 10.4%; in the assay on TK-10 renal, 47.4%; with ACHN renal, 6.39% (active). The growth in the assay on CAKI-1 renal is -8.15% (active); in the assay on A498 renal, -14.3% (active); with CCRF-CEM leukemia, 0.493% (active); with MOLT-4 leukemia, -2.69% (active).

Consider `COc1ccc(-c2cc(C(=O)NCc3ccccc3)nn2-c2ccc(S(C)(=O)=O)cc2)cc1OC`, for which the growth was 119% in the assay on SK-MEL-2 melanoma; 97.5% with EKVX NSCLC; 88.1% in the assay with SN12C renal; 77% with UO-31 renal; 106% in the assay with TK-10 renal; 104% in the assay on ACHN renal. Moreover, the growth was 87.1% with CAKI-1 renal, 99.9% in the assay with A498 renal, 101% in the assay with CCRF-CEM leukemia and -4.09% (active) in the assay on MOLT-4 leukemia.

For the compound `Cc1ccc(S(=O)(=O)c2nc(S(=O)(=O)c3ccc(C)cc3)c(Cl)s2)cc1`, the growth was 42.5% in the assay with SK-MEL-2 melanoma; 0.151% (active) with EKVX NSCLC; -20.5% (active) in the assay with SN12C renal; -6.4% (active) in the assay with UO-31 renal; -50.4% (active) with TK-10 renal; -92.3% (active) with ACHN renal. The growth was -75.8% (active) in the assay on CAKI-1 renal, 122% with A498 renal and 16.6% with MOLT-4 leukemia.

Regarding `N#Cc1c(-c2cccc(O)c2O)cc(-c2ccc3ccccc3c2)[nH]c1=O`, the growth in the assay on SK-MEL-2 melanoma was 98.8%; in the assay with EKVX NSCLC, 74.5%; in the assay on SN12C renal it was 58.4%; with UO-31 renal, 55.9%; with TK-10 renal, 85.4%; in the assay with ACHN renal it was 56.4%. Also, the values for the growth in the assay on CAKI-1 renal, with A498 renal and with MOLT-4 leukemia were 75.6%, 82.1% and 29.9%, respectively.

Regarding `COCOc1ccc2c(=O)c(C)c(C(=O)N[C@@H](Cc3ccccc3)C(O)C(=O)NCCc3ccc(OC)cc3)oc2c1` (stereo partly drawn), the growth was 118% in the assay with SK-MEL-2 melanoma; 111% in the assay with EKVX NSCLC; 95.2% with SN12C renal; -20.1% (active) in the assay with UO-31 renal; 116% with TK-10 renal; 114% with ACHN renal. For the same compound, the growth with CAKI-1 renal is 101%; in the assay with A498 renal, 136%; with CCRF-CEM leukemia it was 105%; in the assay on MOLT-4 leukemia, 94.8%.

In the case of `CN(C)c1nc(NCCNS(=O)(=O)c2ccc(C3=Nc4c(N)nc(N)nc4NC(c4ccc(F)cc4)C3)cc2)nc(Nc2ccc(F)cc2)n1` (stereo not drawn), the growth with SK-MEL-2 melanoma is 58.7%; in the assay on EKVX NSCLC, 47.5%; with SN12C renal it was 42.7%; in the assay on UO-31 renal it was 82.9%; with TK-10 renal, 65.9%; in the assay on ACHN renal it was 77.1%. Also, the growth with CAKI-1 renal is 64.4%; with A498 renal, 53.3%; with CCRF-CEM leukemia, 8.67% (active); in the assay with MOLT-4 leukemia, 6.56% (active).

As for `N#Cc1ccc(C(=O)Nn2c(N)cc3ccccc3c2=O)cc1`, the growth in the assay with SK-MEL-2 melanoma is 104%; in the assay with EKVX NSCLC it was 85.8%; in the assay with SN12C renal, 89.9%; in the assay on UO-31 renal, 64.9%; in the assay on TK-10 renal it was 119%; with ACHN renal, 92.9%. Besides, the growth was 78% in the assay with CAKI-1 renal, 113% in the assay with A498 renal and 84.6% with MOLT-4 leukemia.

`CN(C)CCn1c2ccccc2c2nc3cc(C(F)(F)F)ccc3nc21`: the growth with SK-MEL-2 melanoma was 56.4%; in the assay on EKVX NSCLC, 64.3%; with SN12C renal, 21.7%; in the assay on UO-31 renal, 11.9%; in the assay on TK-10 renal, 108%; in the assay on ACHN renal it was 13.5%. Further, the growth in the assay with CAKI-1 renal was 11%; in the assay on A498 renal it was 75.8%; with MOLT-4 leukemia, 23.8%.

In the case of `C#CCOc1cc(N(CC)CC)ccc1C(C(=O)NC(C)(C)C)N(C(=O)C1CCc2cc(F)ccc2O1)c1ccc(F)c(Cl)c1` (stereo not drawn), the growth in the assay on SK-MEL-2 melanoma is -6.45% (active); in the assay with EKVX NSCLC it was 54.4%; in the assay on SN12C renal it was 55.8%; in the assay on UO-31 renal, 47.2%; in the assay with TK-10 renal, 85.2%; in the assay on ACHN renal, 61.6%. The growth with CAKI-1 renal was 41.1%; with A498 renal, 73%; in the assay with CCRF-CEM leukemia it was 52.8%; in the assay with MOLT-4 leukemia, 21.2%.

As to `O=C(COc1ccc(NC(=O)Nc2ccc(Cl)c(Cl)c2)cc1)N=Nc1c(O)[nH]c2ccc(Cl)cc12`, the growth is -64.9% (active) in the assay with SK-MEL-2 melanoma; 7.69% (active) in the assay on EKVX NSCLC; -30.4% (active) in the assay on SN12C renal; 56.8% in the assay on UO-31 renal; 1.73% (active) with TK-10 renal; 20.9% in the assay on ACHN renal. Besides, the growth in the assay with CAKI-1 renal is -5.97% (active); in the assay with A498 renal, -32.4% (active); in the assay on CCRF-CEM leukemia, 8.9% (active); in the assay with MOLT-4 leukemia, -1.42% (active).

In the case of `CN(C)CCOc1ccc(C(=O)C2[C@H](c3ccc(Cl)cc3)[C@@H](c3ccccc3)NC23C(=O)Nc2ccc(Br)cc23)cc1` (stereo partly drawn), the growth was 54.1% in the assay with SK-MEL-2 melanoma; 12.3% with EKVX NSCLC; 7.21% (active) with SN12C renal; 32.8% with UO-31 renal; 90.2% in the assay on TK-10 renal; -27.9% (active) with ACHN renal. Besides, the growth with CAKI-1 renal was 18.5%; with A498 renal, 96%; in the assay on MOLT-4 leukemia, -52.3% (active).

In the case of `O=S(=O)(Nc1cccc(-n2cnc3cc(-c4ccc(O)cc4)ccc32)c1)C1CC1`, the growth in the assay on SK-MEL-2 melanoma is 51.7%; in the assay with EKVX NSCLC, 46.4%; in the assay with SN12C renal, 34.8%; in the assay with UO-31 renal, 21%; in the assay with TK-10 renal, 65%; in the assay with ACHN renal, 21.3%. In addition, the growth in the assay with CAKI-1 renal is 18.9%; in the assay on A498 renal it was 30.6%; with CCRF-CEM leukemia it was 23.6%; in the assay with MOLT-4 leukemia it was 13.7%.
